Screening data from PubChem.
Rows were chosen to be rich in hits. Some 19% of all compounds tested hit in one or more screens of this group.
IL-1B inflam inh: inhibitors of inflammasome signaling (IL-1 beta secretion); 4.7% of 360,000 active; activity change, % at 57.5 µM; AID 743279; THP-1 LPS/ATP IL-1B secretion, AlphaLISA, 16 h; stronger effect = lower value; in the data active = activity change below about -50%; inconclusive = mostly about -30% to -49%; also: % is scaled to controls: 0 for no effect and ±100 for the full control effect
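THP-1 cells pretreated 1 hr with compounds (up to 57.5 uM final), then stimulated with LPS (250 ng/mL final) plus ATP (1.25 mM final); secreted IL-1B measured by AlphaLISA after 16 hr, decreased signal indicating inhibition.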
DT40 TDP1 CPT: DT40-hTDP1 cell growth loss with CPT. 12% of 420,000 active. chicken DT40 Tdp1-/-;hTDP1 cells + 20 nM CPT, ATP luminescence, 48 h. Potency, µM (series often up to 46.2 µM), without a hit: at the top dose activity change, negative = growth inhibition, most hits filed as inhibitors; also: potency is read from the fitted curve at half-maximal effect; % is scaled to controls: 0 for no effect and ±100 for the full control effect; nearly all actives have a fitted effect of over 55% in size
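Cell growth measured by CellTiter-Glo luminescence after a minimum 48 h, 37 C compound exposure with 20 nM CPT in Tdp1-knockout DT40 cells stably expressing hTDP1, seeded 400/well; qHTS titration format.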
Chronic BCR inh: inhibitors of chronic active B-cell receptor signaling | Potency, µM (highest dose often 46.1 µM), inactives show at the highest dose activity change, negative = inhibition, most hits filed as inhibitors | 0.05% of 340,000 active | AID 493014 | ABC-DLBCL IkBa-CBG/CBR reporter, luminescence ratio, 4 h; active = well fitted inhibition curve with a large enough effect in the signal ratio, with a control signal flat, not every such curve was filed as active; inconclusive = small, poorly fitted or top-dose-only effect, or effect the other way, or a change in a side signal; the % refers to the signal ratio;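 also: potency is read from the fitted curve at half-maximal effect; plate controls were basal doxycycline-induced cells for no effect and cells given 10 µM MG132 for full effect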
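Concentration-response series (up to 46 uM) were applied to TMD8 dual-reporter cells for 4 h at 37C with doxycycline. Green/red ratio, after filter-overlap correction, defined %Activity; red signal alone was normalised to basal cells and zero luminescence.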
SW480 rereplic: induces DNA re-replication in SW480 colon adenocarcinoma cells. 1.8% of 340,000 active. SW480 DNA re-replication, Hoechst DNA content imaging, 48 h. Potency, µM (series often up to 46.1 µM), for inactives: top-dose re-replication activation, usual class: activators; also: potency is read from the fitted curve at half-maximal effect; % of control where 0% means no effect; nearly all actives have a fitted effect of over 55% in size
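SW480 cells exposed to compounds for 48 hr at 37 C, 5% CO2, then Hoechst-stained 40 min. Nuclear DNA content imaged by fluorescence scanning (405 nm excitation, 500-530 nm emission); re-replication scored as increased high-intensity nuclei.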
DT40 TDP1 no CPT: qHTS for Inhibitors of human tyrosyl-DNA phosphodiesterase 1 (TDP1): qHTS in cells in absence of CPT; DT40 Tdp1-/- hTDP1 cells, no CPT, ATP luminescence, 48 h; Potency, µM (highest dose often 46.2 µM), without a hit: at the top dose activity change, negative = growth inhibition, actives largely listed as inhibitors; 15% of 420,000 active; also: potency is read from the fitted curve at half-maximal effect; % is scaled to controls: 0 for no effect and ±100 for the full control effect; nearly all actives have a fitted effect of over 55% in size
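Growth of hTDP1-complemented DT40 Tdp1-knockout cells is measured by ATP luminescence after at least 48 hr compound exposure at 37 °C, with DMSO substituting for the 20 nM CPT used in the parallel screen.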
MCF10A rereplic: induces DNA re-replication in MCF 10a normal breast cells. MCF 10A DNA re-replication, Hoechst nuclear intensity, 48 h. Potency, µM (series often up to 46.1 µM), for the others: at the top dose activity, positive = re-replication, hits mostly activators. 2.9% of 350,000 active; also: potency is read from the fitted curve at half-maximal effect; % of control where 0% means no effect; nearly all actives have a fitted effect of over 50% in size
Numbers without * were called inactive; ? = inconclusive; nt = no result shown; [ ] = another dose, or the depositor's remark. Unless noted, calls follow the shape of the dose curve; as a rule, active = well fitted curve in the direction sought with a large enough effect; inconclusive = small, poorly fitted or top-dose-only effect, or another doubt; inactive = no such curve, though single readings can be large; an effect the other way counts as inactive or inconclusive.

SMILES	IL-1B inflam inh	DT40 TDP1 CPT	Chronic BCR inh	SW480 rereplic	DT40 TDP1 no CPT	MCF10A rereplic
CCOc1ccc(-c2nnc(-c3ccccc3)n2-c2ccccc2)cc1	0	?	?	3%	10µM*	?
CCCCCCN(C(=O)CCCCCN1C(=O)NC(c2ccc(-c3ccccc3)cc2)C(C(=O)OCc2ccccc2)=C1C)C(C(=O)NCCCC)c1ccc(O)cc1 (centres undefined)	nt	nt	2%	11%	nt	-2%
CSc1nc(Oc2ccc3ccccc3c2)c2sccc2n1	76	?	-17%	21µM*	?	?
CC(NC(=O)c1ccco1)C(=O)N1CCN(c2ccccc2)CC1 (centres undefined)	3	10%	2%	2%	-15%	9%
CCS(=O)(=O)N1CCCC(C(=O)NCCc2ccccc2)C1 (centres undefined)	3	-6%	13%	-1%	0%	-4%
O=C(NCc1ccncc1)Nc1ccccc1	9	1%	0%	-6%[9.22 µM]	5%	16%
N#CC1=C(N)Oc2n[nH]c(-c3cccs3)c2C1c1ccsc1 (centres undefined)	19	-21%	0%	-4%	-12%	22%
O=C(Nc1ccc(Cl)cc1)C1Cc2c(-c3ccc(Cl)cc3)ccnc2O1 (centres undefined)	-11	23µM*	nt	nt	21µM*	nt
O=C(Nc1cccc(S(=O)(=O)c2cccc(NC(=O)C3CC3)c2)c1)C1CC1	-74*	21µM*	-14%	1%	21µM*	-1%
COc1cccc(Cn2c(N)c(C#N)c3nc4ccccc4nc32)c1OC	15	-17%	0%	?	?	?
CCCCN(C)CCNC(=O)Cn1ncc2c([nH]c3ccccc32)c1=O	nt	1%	nt	nt	0%	nt
COc1ccc(NC(=O)c2cc(-c3cccnc3)nc3c(C)c(C)ccc23)c(OC)c1	0	?	-10%	-4%	?	16%
CSCCC(C(=O)Nc1c(C)cccc1C)n1c(-c2cc(C)cs2)nc2ccccc21 (centres undefined)	-11	?	nt	nt	?	nt
COc1cc(-c2noc(-c3ccc(N4CCCCC4)c([N+](=O)[O-])c3)n2)cc(OC)c1OC	nt	-3%	nt	nt	-1%	nt
Cc1ccc(C(=O)N(CCCN(C)C)c2nc3ccc(Cl)cc3s2)cc1C	-107*	?	?	?	?	5%
COc1cc(N)c(Cl)cc1C(=O)N[C@H]1CCN(CCCOc2ccc(F)cc2)C[C@@H]1OC	nt	-82%	nt	nt	27µM*	nt
Cc1ccc(CN2CCCn3nc(C(=O)NCc4ccc(OC(C)C)cc4)cc3C2=O)cc1	nt	18µM*	nt	nt	16µM*	nt
O=C(CCc1nc2sc3c(c2c(=O)[nH]1)CCCC3)Nc1cccc(Cl)c1	-8	?	-6%	20%	21µM*	?
Cc1cccc(OCCN2C(=O)C(=O)c3cc(C)ccc32)c1	?	0.37µM*	?	?	0.46µM*	18µM*
O=C(NC(=S)NNC(=O)c1ccc(Cl)cc1Cl)c1cccnc1	55	?	?	-1%	?	?
c1ccc2c(C(c3nnnn3-c3ccc4c(c3)OCCO4)N3CCOCC3)ccnc2c1 (centres undefined)	5	3%	nt	nt	-2%	nt
Cc1cccc(NC(=O)CN(C)C(=O)Cc2ccc(-c3ccccc3)cc2)c1C	-1	?	nt	nt	-18%	nt
Fc1ccc(CNC(=S)Nc2cccc(C(F)(F)F)c2)cc1	0	?	9%	0%	18µM*	23%
CCc1cccc(C)c1NC(=O)C1CCN(S(=O)(=O)c2c(C)noc2/C=C/c2c(C)cc(C)cc2C)CC1	nt	?	nt	nt	10µM*	nt
Cc1cc(Cl)ccc1OCC(=O)N(Cc1ccco1)Cc1ccccc1F	nt	?	nt	nt	16µM*	nt
SMILES	IL-1B inflam inh	DT40 TDP1 CPT	Chronic BCR inh	SW480 rereplic	DT40 TDP1 no CPT	MCF10A rereplic
O=C(Nc1ccc(F)cc1)N(Cc1cccs1)Cc1cc2cc3c(cc2[nH]c1=O)OCO3	?	?	?	-10%	16µM*	?
CCCc1nc2ccc(C(=O)OC)cn2c1Cc1ccc(C)cc1	17	18µM*	nt	nt	23µM*	nt
Cc1ccc(-n2nc(C)c3c(C(=O)O)cc(C)nc32)cc1	nt	6%	nt	nt	7%	nt
Cc1cccc2sc(NNC(=O)c3cc(-c4cccs4)nc4ccccc34)nc12	137	4.1µM*	?	?	4.1µM*	18µM*
O=C(CCCSc1nnc(SCCCC(=O)c2ccc(F)cc2)s1)c1ccc(F)cc1	-81*	18µM*	0%	?	?	?
CCOc1ccc(-n2ccn3c(CC(C)CC(=O)O)nnc3c2=O)cc1 (centres undefined)	nt	-1%	nt	nt	8%	nt
Cc1ccc(-c2nn(C)c(=O)c3ccccc23)cc1S(=O)(=O)NCCCN(C)C	nt	1%	nt	nt	0%	nt
COc1ccc(NC(=O)/C(C#N)=C/c2ccc(OCc3cc(=O)n4nc(C)sc4n3)cc2)cc1	nt	-1%	nt	nt	-5%	nt
Cn1cccc1-c1cc2n(n1)CCC(=O)N2CCCC(=O)NCc1cccc(Cl)c1	nt	-29%	nt	nt	-24%	nt
Cc1cccc(C)c1NC(=O)c1c(-c2ccccc2)noc1C	4	-26%	0%	-17%	-8%	-9%
O=c1c2ccccc2nc(COc2ccccc2)n1/N=C/c1cc([N+](=O)[O-])ccc1O	46	6.5µM*	?	7%	13µM*	26%
O=C(c1ccc2c(c1)N(Cc1ccccc1F)C(=O)c1ccccc1S2(=O)=O)N1CCN(c2ccccn2)CC1	nt	26µM*	nt	nt	21µM*	nt
CC(=O)N1c2ccc(S(=O)(=O)NCCC(=O)Nc3ccc(F)cc3)cc2CC1C (centres undefined)	44	?	-3%	18%	?	-2%
CN1CCN(S(=O)(=O)c2ccc(N(C)Cc3ccc(C(F)(F)F)cc3)c([N+](=O)[O-])c2)CC1	-85*	10µM*	?	?	13µM*	?
Cc1ccc(C(=O)CSc2nnnn2-c2ccccc2)o1	0	12%	0%	-24%	0%	0.41µM*
CSC[C@H]1CN(Cc2cccnc2)C(=O)[C@@H]1CC(=O)Nc1ccc(Br)cc1	-13	-29%	nt	nt	?	nt
